An excerpt weighted towards active compounds, which were near 3.9% of everything screened.
HSP90 refold inh: HSP90 inhibitors, primary screen, cell lysate, luminescence | Rabbit reticulocyte lysate, luciferase refolding luminescence, 3 h | inhibition, % at 5.6 µM | 290,000 tested, 0.91% active;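 active means inhibition above the screen-wide mean plus 3 SD, computed separately per campaign, cut at about 16% in these data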;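 further: 0% = DMSO wells and 100% = 60 µM geldanamycin wells; inhibitors lower the luminescence because luciferase stays unfolded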
TROY signal inh: inhibitors of TROY-driven NF-kB signaling, primary screen, Q293 LMP1-TROYcd cells, NF-kB luciferase, uHTS. Q293 LMP1-TROYcd NF-kB luciferase reporter, 4 h. inhibition, % at 10 µM. 360,000 tested, 0.98% active. AID 1347056, 2019;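 active means compounds whose plate-normalised and pattern-corrected inhibition of the luciferase reporter signal at the single screening dose is 50% or more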
TRAIL sens C8: viability loss with TRAIL in NB7+C8 cells, primary screen, TRAIL sensitizer project, cell-based, ATPlite luminescence; inhibition (viability loss, TRAIL sensitization), % at 10 µM; 360,000 tested, 1% active;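 active means compounds causing at least 50% loss of cell viability in the single-dose screen, relative to plate controls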
aSyn UTR inh: MLPCN primary screen, SNCA 5' untranslated region; 300,000 tested, 0.82% active; inhibition, % (tested at 7.5 µM); AID 1813, 2009; alpha-synuclein 5'UTR reporter, inhibitor activity; in the data active means inhibition above about 60%;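 further: H4 neuroglioblastoma cells stably carrying SNCA 5'UTR luciferase fusion; 0% = DMSO wells and 100% = positive control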
TWEAK-Fn14 inh: inhibitors of TWEAK-Fn14 signaling, primary screen, luciferase reporter cells, uHTS. 360,000 tested, 2% active. TWEAK-stimulated Fn14 reporter cells, luciferase luminescence, 8 h. inhibition, % at 10 µM; in the data active means inhibition above about 50%
HIF-2a block: HIF-2a reporter inhibitors, primary screen, luminescence, 786-0 RCC cells | 786-0 RCC cells HIF-2a reporter, luciferase luminescence, overnight | inhibition, % at 18.8 µM | 360,000 tested, 0.72% active;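 active means inhibition of the luminescence signal of 40% or more relative to plate controls, in a single-dose primary screen at 18.75 µM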
Numbers without * were called inactive.

What do the screens show for `COc1ccc(OC)c(Nc2c3c(nc4ccccc24)CCC3)c1`?
HSP90 refold inh: 1; TROY signal inh: 6; TRAIL sens C8: 20; aSyn UTR inh: 106*; TWEAK-Fn14 inh: -32; HIF-2a block: 29

How did COc1ccc(/C=C2\SC(N)=NC2=O)cc1 do in these assays?
HSP90 refold inh: -4; TROY signal inh: -29; TRAIL sens C8: 6; aSyn UTR inh: 7; TWEAK-Fn14 inh: 22; HIF-2a block: -51

Results for Cc1cc2c(cc1C)CSC(c1ccc(O)cc1)SC2 ?
HSP90 refold inh: 4; TROY signal inh: 33; TRAIL sens C8: 27; aSyn UTR inh: 16; TWEAK-Fn14 inh: 55*; HIF-2a block: -6

What do the screens show for `c1ccc(N2CCCCC2)c(Nc2nc3ccccc3n3cnnc23)c1`?
HSP90 refold inh: -1; TROY signal inh: 24; TRAIL sens C8: -1; aSyn UTR inh: 45; TWEAK-Fn14 inh: 2; HIF-2a block: -12

How did Cc1cc(C)c2sc(N(CCCN(C)C)C(=O)c3ccc(S(=O)(=O)N(C)C4CCCCC4)cc3)nc2c1 do in these assays?
TROY signal inh: -24; TRAIL sens C8: 76*; aSyn UTR inh: inconclusive; TWEAK-Fn14 inh: -39; HIF-2a block: -9

What do the screens show for `Cc1cnc(CNC(=O)c2csc([C@@H]3C[C@H](O)[C@@H](CO)O3)n2)cn1`?
TROY signal inh: 2; TRAIL sens C8: -14; TWEAK-Fn14 inh: -15; HIF-2a block: 2

Results for CCN(CC)C(=O)C1=C(C)N(CCCN2CCCC2=O)C(=O)C(CC(=O)NCCN2CCOCC2)C1 (stereo not drawn) ?
TROY signal inh: 2; TRAIL sens C8: -1; TWEAK-Fn14 inh: -3; HIF-2a block: 4

Results for CCc1ccc(C(=O)CN(C#N)c2nc(C)cc(C)n2)cc1 ?
HSP90 refold inh: -1; TROY signal inh: 7; TRAIL sens C8: 6; aSyn UTR inh: -31; TWEAK-Fn14 inh: 62*; HIF-2a block: -109

How did CC(C)COc1ccc(C(=O)N(Cc2ccco2)C2CCS(=O)(=O)C2)cc1 (stereo not drawn) do in these assays?
HSP90 refold inh: 2; TRAIL sens C8: 17; aSyn UTR inh: 36; TWEAK-Fn14 inh: 73*; HIF-2a block: 13

Results for COc1cc(/C=N/Nc2ccc3ccccc3c2)ccc1OC(=O)c1ccco1 ?
HSP90 refold inh: 1; TROY signal inh: 46; TRAIL sens C8: 1; aSyn UTR inh: -76; TWEAK-Fn14 inh: 51*; HIF-2a block: -87

What do the screens show for `CCN1C(=N)N(c2ccccc2)C(=O)C(CC)(CC)C1=O`?
TROY signal inh: -21; TRAIL sens C8: 8; TWEAK-Fn14 inh: -7; HIF-2a block: 6

What do the screens show for `CC(C)(C)NC(=O)CN(C(=O)C1CSC(=O)C1)c1ccc2c(c1)OCCO2` (stereo not drawn)?
HSP90 refold inh: -4; TROY signal inh: 54*; TRAIL sens C8: -8; aSyn UTR inh: -26; TWEAK-Fn14 inh: 61*; HIF-2a block: -27

How did COc1ccc(CNC(=O)/C=C/[C@H]2O[C@@H](n3cc(C)c(=O)[nH]c3=O)C[C@@H]2O)cc1 do in these assays?
TROY signal inh: 10; TRAIL sens C8: 1; TWEAK-Fn14 inh: -6; HIF-2a block: 13

What do the screens show for `O=C(NCC1CCCCC1)c1ccc2nc([C@@H]3O[C@H](CO)[C@H](O)[C@H](O)[C@H]3O)[nH]c2c1`?
TROY signal inh: -1; TRAIL sens C8: -2; TWEAK-Fn14 inh: -2; HIF-2a block: 9

How did Cc1[nH]c2ccccc2c1CC#N do in these assays?
HSP90 refold inh: 0; TROY signal inh: 5; TRAIL sens C8: -3; aSyn UTR inh: -35; TWEAK-Fn14 inh: -17; HIF-2a block: 21

How did CC(C)C[C@H]1CN(CCCC[C@H]2CNC(=O)C(=O)N2CC2CCCCC2)C(=O)C(=O)N1CCc1ccc(O)cc1 do in these assays?
TROY signal inh: 8; TRAIL sens C8: 11; TWEAK-Fn14 inh: -8; HIF-2a block: -5

How did COC(=O)c1ccc(CNC(=O)c2ccc3c(c2)OCCO3)cc1 do in these assays?
HSP90 refold inh: 2; TROY signal inh: -35; TRAIL sens C8: 2; aSyn UTR inh: -26; TWEAK-Fn14 inh: 79*; HIF-2a block: -106

What do the screens show for `CCN1C(=O)S/C(=C/c2ccc(Sc3nc4ccccc4[nH]3)o2)C1=O`?
HSP90 refold inh: -2; TROY signal inh: 32; TRAIL sens C8: 22; aSyn UTR inh: -7; TWEAK-Fn14 inh: 79*; HIF-2a block: -45
